What all share (set-up): scale not given: direction of the effect not stated beside the values
Assay [1] deals with Protein translocase subunit SecA (Escherichia coli (strain K12)) (UniProt P10408). Put plainly: Assay to Identify E. coli SecA ATPase Inhibitors. Conditions: 30 µM. Format: functional.
The target in assay [2] is T1, Ubiquitin-activating enzyme e1, putative (Leishmania donovani (strain BPK282A1)) (UniProt E9BSI1).
T1 sequence (whole entry): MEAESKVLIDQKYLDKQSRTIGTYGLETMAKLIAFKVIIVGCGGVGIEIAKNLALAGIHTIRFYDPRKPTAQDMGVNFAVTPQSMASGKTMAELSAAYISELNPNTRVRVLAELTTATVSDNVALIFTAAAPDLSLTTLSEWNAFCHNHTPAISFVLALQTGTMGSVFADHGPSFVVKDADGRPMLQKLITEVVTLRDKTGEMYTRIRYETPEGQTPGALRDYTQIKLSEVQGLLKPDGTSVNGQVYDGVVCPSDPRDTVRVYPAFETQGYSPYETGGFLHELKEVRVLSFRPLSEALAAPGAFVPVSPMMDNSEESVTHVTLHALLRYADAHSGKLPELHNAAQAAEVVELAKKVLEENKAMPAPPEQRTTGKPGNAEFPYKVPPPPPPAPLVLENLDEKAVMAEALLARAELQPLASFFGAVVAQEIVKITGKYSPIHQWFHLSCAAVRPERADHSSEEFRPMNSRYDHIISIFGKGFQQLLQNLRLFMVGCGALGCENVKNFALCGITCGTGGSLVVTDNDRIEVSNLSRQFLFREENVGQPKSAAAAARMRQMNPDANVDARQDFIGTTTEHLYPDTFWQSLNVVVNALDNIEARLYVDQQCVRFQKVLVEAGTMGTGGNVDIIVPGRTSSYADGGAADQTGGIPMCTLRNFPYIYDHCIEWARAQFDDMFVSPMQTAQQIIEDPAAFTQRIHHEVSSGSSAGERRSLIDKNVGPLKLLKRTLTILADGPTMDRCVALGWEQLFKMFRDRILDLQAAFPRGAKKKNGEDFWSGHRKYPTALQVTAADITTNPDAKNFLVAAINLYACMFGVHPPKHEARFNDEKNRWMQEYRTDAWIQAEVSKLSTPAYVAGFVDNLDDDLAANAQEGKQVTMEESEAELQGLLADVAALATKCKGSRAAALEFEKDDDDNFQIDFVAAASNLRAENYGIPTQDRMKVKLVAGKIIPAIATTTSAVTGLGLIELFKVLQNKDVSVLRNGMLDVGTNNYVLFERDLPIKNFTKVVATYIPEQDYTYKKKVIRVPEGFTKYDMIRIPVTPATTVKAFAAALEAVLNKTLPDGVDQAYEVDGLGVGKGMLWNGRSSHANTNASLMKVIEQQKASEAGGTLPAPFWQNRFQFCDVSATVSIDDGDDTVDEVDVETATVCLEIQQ
Briefly: Leishmania donovani Ubiquitin Activating Enzyme (LdE1). As to conditions: 30 µM. It is filed as functional.

Assay [3] addresses AMP-activated protein kinase, AMPK (Homo sapiens) (UniProt P54646+O43741+P54619+Q9UGJ0+Q9Y478+Q13131+Q9UGI9). Briefly: AMP-dependent Kinase enzyme assay. An in vitro enzyme assay that detects ADP turnover that is directly proportional to AMPK activity. This uses naive AMPK that is activated during the assay with MK-8722. It is filed as functional. Conditions: 30 µM.
Assay [4] deals with Sialic acid-binding Ig-like lectin 9 (Homo sapiens) (UniProt Q9Y336). Put plainly: Hs-Siglec9 ALPHAscreen SOP 20170721. As to conditions: 10 µM.
In a further assay the test system is Trypanosoma cruzi. Put plainly: Trypanosoma cruzi phosphomannomutase and mannose-1-phosphate guanylyltransferase assay. It is filed as functional. Conditions: 10 µM.
For assay [5], the target named is T2, Arginase-2, mitochondrial (Homo sapiens) (UniProt P78540).
T2 sequence (whole entry): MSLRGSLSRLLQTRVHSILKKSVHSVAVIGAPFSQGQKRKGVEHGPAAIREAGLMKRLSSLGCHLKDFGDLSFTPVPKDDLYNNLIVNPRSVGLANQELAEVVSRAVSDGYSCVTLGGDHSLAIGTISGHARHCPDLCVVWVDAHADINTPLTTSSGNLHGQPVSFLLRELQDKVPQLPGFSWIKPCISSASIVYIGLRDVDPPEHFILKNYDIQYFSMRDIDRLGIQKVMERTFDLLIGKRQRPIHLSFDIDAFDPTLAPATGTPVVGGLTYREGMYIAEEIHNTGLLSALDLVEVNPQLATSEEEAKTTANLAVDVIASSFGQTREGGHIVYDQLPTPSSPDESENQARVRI
Put plainly: in vitro enzyme assay to detect the production of urea directly proportional to the activity of Arginase II. Also: in the data most compounds retested in dose-response had high values. It is filed as functional. As to conditions: 33.3 µM.

For assay [6], the target named is T3, Proteasome subunit beta (Trypanosoma cruzi) (UniProt O96673).
T3 sequence (whole entry): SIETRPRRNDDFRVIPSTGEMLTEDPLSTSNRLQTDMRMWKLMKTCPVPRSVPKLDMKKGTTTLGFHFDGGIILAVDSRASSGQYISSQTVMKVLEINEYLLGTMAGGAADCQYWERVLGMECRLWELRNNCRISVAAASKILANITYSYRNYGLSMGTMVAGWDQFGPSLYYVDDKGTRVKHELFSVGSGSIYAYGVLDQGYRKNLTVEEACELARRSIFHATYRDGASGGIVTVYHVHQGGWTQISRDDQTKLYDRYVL
Briefly: Trypanosoma cruzi proteasome chymotrypsin-like activity (TcProtChymo) assay. Also: in the data most compounds retested in dose-response had high values. It is filed as functional. Conditions: 9.37 µM.

The species named for another assay is Homo sapiens. Briefly: To identify inhibition of the IFN signalling (Jak-Stat) pathway via expression of an eGFP reporter gene under the control of an IFN-stimulated response element (ISRE) containing MxA promoter. It is filed as functional. As to conditions: 30 µM. On the technique in general: A reporter such as luciferase makes a cellular process visible.

The target of assay [7] is T4, Tyrosyl-tRNA synthetase, putative (Trypanosoma cruzi (strain CL Brener)) (UniProt Q4DSP6).
T4 sequence (whole entry): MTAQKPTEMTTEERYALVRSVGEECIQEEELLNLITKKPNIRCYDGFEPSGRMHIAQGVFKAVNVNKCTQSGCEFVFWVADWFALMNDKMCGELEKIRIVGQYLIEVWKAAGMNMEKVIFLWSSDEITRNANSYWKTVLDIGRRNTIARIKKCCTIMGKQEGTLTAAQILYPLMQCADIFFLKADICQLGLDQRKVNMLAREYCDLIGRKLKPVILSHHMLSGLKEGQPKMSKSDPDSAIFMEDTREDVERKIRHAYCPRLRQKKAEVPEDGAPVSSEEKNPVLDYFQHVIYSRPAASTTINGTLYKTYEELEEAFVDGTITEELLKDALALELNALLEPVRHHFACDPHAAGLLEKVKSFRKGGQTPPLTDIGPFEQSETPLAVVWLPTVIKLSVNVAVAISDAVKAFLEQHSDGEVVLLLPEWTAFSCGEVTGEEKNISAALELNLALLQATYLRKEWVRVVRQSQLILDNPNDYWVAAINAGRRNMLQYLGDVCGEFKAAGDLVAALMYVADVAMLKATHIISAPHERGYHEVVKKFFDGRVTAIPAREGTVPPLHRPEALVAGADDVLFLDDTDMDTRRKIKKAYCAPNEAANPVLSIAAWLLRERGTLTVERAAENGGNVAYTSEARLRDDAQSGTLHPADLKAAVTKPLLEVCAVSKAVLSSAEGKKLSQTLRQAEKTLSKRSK
Briefly: Trypanosoma cruzi tyrosyl tRNA synthetase (TcYRS) _High Tyrosine SOP. Also: in the data most compounds retested in dose-response had high values. It is filed as functional. As to conditions: 30 µM.

The target of assay [8] is T4, Tyrosyl-tRNA synthetase, putative (Trypanosoma cruzi (strain CL Brener)). Put plainly: Trypanosoma cruzi tyrosyl tRNA synthetase (TcYRS) SOP. Format: functional. Conditions: 30 µM.
Assay [9] concerns the target Chromo domain-containing protein 1 (Saccharomyces cerevisiae (strain ATCC 204508 / S288c) (Baker's yeast)) (UniProt P32657). Briefly: ScCHD-1 Enzyme Inhibition Assay. Also: in the data most compounds retested in dose-response had high values. Format: functional. As to conditions: 30 µM.

Structures are written as SMILES. For some assays here: Potency and affinity values are given separately.

Sequence of Sialic acid-binding Ig-like lectin 9 (Homo sapiens) (Q9Y336 whole entry): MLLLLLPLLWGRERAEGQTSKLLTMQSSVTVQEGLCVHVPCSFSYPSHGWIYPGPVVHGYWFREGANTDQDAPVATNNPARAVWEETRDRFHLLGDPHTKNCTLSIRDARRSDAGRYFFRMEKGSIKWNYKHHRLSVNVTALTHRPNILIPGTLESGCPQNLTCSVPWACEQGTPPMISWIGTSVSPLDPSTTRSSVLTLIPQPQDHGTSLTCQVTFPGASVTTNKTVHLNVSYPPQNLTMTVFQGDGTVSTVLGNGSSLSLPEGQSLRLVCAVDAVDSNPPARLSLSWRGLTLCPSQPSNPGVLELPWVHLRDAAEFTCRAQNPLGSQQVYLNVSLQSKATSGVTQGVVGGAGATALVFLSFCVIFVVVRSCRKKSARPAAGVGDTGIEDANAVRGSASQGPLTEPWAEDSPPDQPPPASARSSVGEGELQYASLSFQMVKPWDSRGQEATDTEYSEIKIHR
Sequence of Chromo domain-containing protein 1 (Saccharomyces cerevisiae (strain ATCC 204508 / S288c) (Baker's yeast)) (P32657 whole entry, the tested form may be a part): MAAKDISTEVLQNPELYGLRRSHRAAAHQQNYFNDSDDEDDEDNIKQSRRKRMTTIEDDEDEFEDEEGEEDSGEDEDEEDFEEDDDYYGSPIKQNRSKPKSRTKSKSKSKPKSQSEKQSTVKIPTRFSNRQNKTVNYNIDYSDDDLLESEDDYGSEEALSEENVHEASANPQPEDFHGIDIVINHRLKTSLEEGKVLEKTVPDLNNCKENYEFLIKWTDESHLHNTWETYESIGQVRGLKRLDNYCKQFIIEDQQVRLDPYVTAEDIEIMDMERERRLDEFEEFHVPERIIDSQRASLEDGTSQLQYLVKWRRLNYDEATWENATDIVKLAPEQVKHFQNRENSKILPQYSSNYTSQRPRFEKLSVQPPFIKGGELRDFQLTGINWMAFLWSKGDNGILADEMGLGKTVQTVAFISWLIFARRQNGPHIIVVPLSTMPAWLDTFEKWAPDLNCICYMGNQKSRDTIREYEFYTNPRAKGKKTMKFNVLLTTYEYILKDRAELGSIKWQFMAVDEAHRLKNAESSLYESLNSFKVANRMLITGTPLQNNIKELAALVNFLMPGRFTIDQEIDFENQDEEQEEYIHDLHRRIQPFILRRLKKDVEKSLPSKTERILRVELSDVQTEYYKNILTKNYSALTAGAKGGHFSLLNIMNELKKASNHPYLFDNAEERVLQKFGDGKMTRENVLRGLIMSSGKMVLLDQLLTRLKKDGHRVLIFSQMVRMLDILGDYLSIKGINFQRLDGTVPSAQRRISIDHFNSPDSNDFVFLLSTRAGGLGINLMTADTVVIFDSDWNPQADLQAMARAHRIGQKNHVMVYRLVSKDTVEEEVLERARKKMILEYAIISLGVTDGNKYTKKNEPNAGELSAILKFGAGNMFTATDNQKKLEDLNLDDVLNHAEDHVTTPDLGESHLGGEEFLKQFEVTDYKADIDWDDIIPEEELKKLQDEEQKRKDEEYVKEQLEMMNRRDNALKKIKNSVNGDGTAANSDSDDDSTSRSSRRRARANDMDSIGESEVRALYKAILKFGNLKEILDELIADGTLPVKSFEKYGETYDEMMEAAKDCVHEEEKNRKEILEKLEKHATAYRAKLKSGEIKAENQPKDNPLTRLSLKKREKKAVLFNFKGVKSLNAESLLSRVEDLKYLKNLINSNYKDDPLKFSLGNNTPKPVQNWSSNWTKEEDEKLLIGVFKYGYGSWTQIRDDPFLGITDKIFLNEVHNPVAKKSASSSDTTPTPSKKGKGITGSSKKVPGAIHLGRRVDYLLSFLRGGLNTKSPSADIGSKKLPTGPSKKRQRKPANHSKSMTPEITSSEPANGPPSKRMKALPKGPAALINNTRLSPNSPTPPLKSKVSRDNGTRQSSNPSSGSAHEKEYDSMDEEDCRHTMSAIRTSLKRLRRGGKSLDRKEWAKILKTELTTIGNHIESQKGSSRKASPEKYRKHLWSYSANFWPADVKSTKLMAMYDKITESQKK
Sequence of Protein translocase subunit SecA (Escherichia coli (strain K12)) (P10408 whole entry): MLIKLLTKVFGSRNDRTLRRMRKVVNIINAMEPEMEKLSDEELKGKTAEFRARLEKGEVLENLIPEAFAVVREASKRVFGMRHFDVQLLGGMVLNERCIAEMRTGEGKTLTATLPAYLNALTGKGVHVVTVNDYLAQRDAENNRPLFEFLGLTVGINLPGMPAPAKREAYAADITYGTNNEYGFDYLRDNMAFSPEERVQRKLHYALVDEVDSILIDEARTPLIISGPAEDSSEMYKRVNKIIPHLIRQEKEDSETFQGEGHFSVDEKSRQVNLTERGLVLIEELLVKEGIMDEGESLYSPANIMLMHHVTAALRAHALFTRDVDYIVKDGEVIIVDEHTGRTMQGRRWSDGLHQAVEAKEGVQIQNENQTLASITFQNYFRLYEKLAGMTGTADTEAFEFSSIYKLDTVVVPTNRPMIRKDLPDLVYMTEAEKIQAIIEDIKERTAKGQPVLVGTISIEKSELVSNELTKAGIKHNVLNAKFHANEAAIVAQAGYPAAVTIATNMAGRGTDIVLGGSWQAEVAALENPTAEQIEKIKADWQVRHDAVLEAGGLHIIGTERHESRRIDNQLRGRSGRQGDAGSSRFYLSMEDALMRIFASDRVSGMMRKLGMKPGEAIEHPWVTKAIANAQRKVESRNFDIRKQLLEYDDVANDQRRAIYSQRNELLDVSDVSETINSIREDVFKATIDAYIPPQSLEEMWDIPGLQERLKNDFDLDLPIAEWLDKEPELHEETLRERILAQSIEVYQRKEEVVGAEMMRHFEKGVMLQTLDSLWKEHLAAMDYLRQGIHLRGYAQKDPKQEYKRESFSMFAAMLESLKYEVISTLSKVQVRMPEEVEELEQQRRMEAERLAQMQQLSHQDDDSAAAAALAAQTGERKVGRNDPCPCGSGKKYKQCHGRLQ

On to `CCOc1cc(C)nc(N2CCN(C(=O)c3ccc[nH]3)CC2)n1`, for which the Percent Effect in [1] was -3.03%; in assay [2], 2.7%; in assay [3] it was 1.91%; in assay [4] it was 13.3%; in the assay on Trypanosoma cruzi, -6.59%; in assay [5], 2.77%. The Percent Effect in [6] is 3.23%; in the assay filed under Homo sapiens, 22.2%; in [7] it was -0.99%; in assay [8], 3.66%; in [9], 1.45%.

As for `CC(C)(C)c1n[nH]cc1CN1CCc2nc3ccsc3c(=O)n2CC1`, the Percent Effect is -2.34% in [1]; 25.7% in assay [2]; 7.24% in [3]; -3.97% in [4]; 2.96% with Trypanosoma cruzi; -7.19% in assay [5]. For the same molecule, the Percent Effect is 18.7% in assay [6]; 43.3% in the assay filed under Homo sapiens; -1.07% in assay [7]; 3.9% in assay [8]; -5.96% in [9].

As to `CC(=O)c1cn(CC(=O)NC(C(=O)O)C(C)C)c2ccccc12` (stereo not given), the Percent Effect is -5.18% in assay [1]; -2.67% in [2]; 1.25% in [3]; -4.07% in [4]; -3.99% in the assay on Trypanosoma cruzi; -1.04% in assay [5]. Moreover, the Percent Effect in [6] is 8.72%; in the assay listed under Homo sapiens it was -13.9%; in assay [7], 1.64%; in assay [8] it was 1.24%; in assay [9], 3.17%.

On to `CCc1n[nH]c(C2CN(C(=O)Cn3ccccc3=O)CCO2)n1` (stereo not given), for which the Percent Effect in [1] is 0.155%; in assay [2] it was 16.5%; in [3], -10.9%; in assay [4], -3.88%; in the assay on Trypanosoma cruzi it was 0.718%; in [5], 6.67%. The Percent Effect in assay [6] was 17.1%; in the assay listed under Homo sapiens, 2.18%; in assay [7], 3.12%; in assay [8], 12.7%; in [9], -24.2%.

For the molecule `O=C(NCc1ccc(-n2cncn2)nc1)c1ccc2c(c1)CCO2`, the Percent Effect in [1] is -5.02%; in assay [2] it was 8.11%; in assay [3] it was -9.05%; in assay [4], 1.05%; in the assay on Trypanosoma cruzi, 1.79%; in assay [5], -2.4%. Further, the Percent Effect in assay [6] is -3.96%; in the assay filed under Homo sapiens, 14.7%; in assay [7] it was 7.39%; in [8], 13.6%; in [9], -6.1%.

Turning to `COc1c(CNCc2ccc(C(=O)NC3CC3)cc2)c(C)nn1C`, the Percent Effect is -3.12% in [1]; 8.86% in assay [2]; -1.46% in assay [3]; 6.83% in [4]; -3.18% with Trypanosoma cruzi; 2.8% in assay [5]. Further, the Percent Effect in assay [6] is 11%; in the assay listed under Homo sapiens, 9.67%; in [7], 1.04%; in [8], 12.7%; in assay [9] it was -6.42%.

In the case of `NC(=O)COc1cccc(C(=O)Nc2cnc3n2CCCC3)c1`, the Percent Effect in assay [1] is -4.34%; in [2] it was 6.94%; in assay [3], -7.99%; in assay [4] it was 1.81%; in the assay with Trypanosoma cruzi, -1.26%; in assay [5] it was 6.18%. The Percent Effect in assay [6] is 10.7%; in the assay filed under Homo sapiens, -0.649%; in assay [7] it was 8.42%; in assay [8], 15.4%; in assay [9], -3.57%.

As to `O=C([C@H]1C[C@H]2OCC[C@H]2N(C(=O)C2CCOCC2)C1)N1CCCCO1`, the Percent Effect was -5.69% in assay [1]; 13.3% in [2]; -3.93% in assay [3]; 1.16% in assay [4]; 1.93% with Trypanosoma cruzi; -50.4% in assay [5]. Moreover, the Percent Effect was 2.73% in [6]; -17.9% in the assay filed under Homo sapiens; 9.38% in assay [7]; 22.5% in assay [8]; -6.17% in assay [9].

`Cc1nc(COC[C@@H]2CC[C@H]3[C@H](CCN3S(C)(=O)=O)O2)cs1`: the Percent Effect in [1] was 1.19%; in assay [2] it was 8.11%; in [3], -0.571%; in assay [4], -10.8%; with Trypanosoma cruzi, -6.94%; in [5] it was 7.96%. For the same molecule, the Percent Effect in [6] came to 23.4%; in the assay listed under Homo sapiens, 8.05%; in assay [7], 6.49%; in assay [8], 10.3%; in assay [9] it was 0.52%.

As for `O=C1N(c2ccccc2)Cc2nc(=O)[nH]n21`, the Percent Effect was -6.16% in [1]; 9.33% in assay [2]; -6.52% in assay [3]; 1.33% in assay [4]; 1.38% with Trypanosoma cruzi; -3.35% in assay [5]. Further, the Percent Effect in [6] is 12.2%; in the assay filed under Homo sapiens it was 8.42%; in assay [7] it was 4.23%; in [8], 10.3%; in assay [9], -10.1%.
